This passage reports outcome and AC50 results from PubChem BioAssay (EPA / NIEHS).

Activity calls are given as the source filed them. The calls were made as follows: active = hit-call score of the fitted dose curve at least 0.9, where 1 is the maximum; inactive = score below 0.9.

Conditions in all cases: mRNA level, 48 h; actives raise or lower the signal
Read-out in assay [1]: Bcl-2 (BAX) gene, BAX (gene 581)
In words: LTEA_HepaRG_BAX: Life Technologies and Expression Analysis (LTEA) Assay for Bcl-2 (BAX) gene using HepaRG (AID 2283470). The method, boiled down:
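qRT-PCR read-out of BAX mRNA, normalized to three housekeeping genes, after 48 h chemical exposure of human HepaRG cells in serum-free induction medium; eight-point half-log series, top 100 uM, 0.5% DMSO vehicle; bidirectional fit versus DMSO.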

Read-out in assay [2]: adenosine kinase (ADK) gene, ADK (gene 132)
In words: LTEA_HepaRG_ADK: Life Technologies and Expression Analysis (LTEA) Assay for adenosine kinase (ADK) gene using HepaRG (AID 2283471). The method, boiled down: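 HepaRG (human liver), 48 h chemical exposure, 8-pt half-log series, top 100 uM, 0.5% DMSO vehicle. Readout: ADK mRNA by qRT-PCR vs housekeeping genes; bidirectional curve fit relative to DMSO baseline.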

Read-out in assay [3]: Alpha-fetoprotein (AFP) gene, AFP (gene 174)
In words: LTEA_HepaRG_AFP: Life Technologies and Expression Analysis (LTEA) Assay for Alpha-fetoprotein (AFP) gene using HepaRG (AID 2283472). The method, boiled down: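 qRT-PCR (Fluidigm TaqMan) readout of AFP transcript, normalized to three housekeeping genes, fitted bidirectionally against 0.5% DMSO baseline. HepaRG cells received chemicals for 48 h in serum-free induction medium, top concentration 100 uM, half-log steps.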

Read-out in assay [4]: BCL2L11 (gene 10018)
In words: LTEA_HepaRG_BCL2L11: Life Technologies and Expression Analysis (LTEA) Assay for Bcl-2 (BCL2L11) gene using HepaRG (AID 2283473). The gist of the method: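 Differentiated human HepaRG cells in serum-free induction medium were exposed in duplicate for 48 h to eight concentrations (top 100 uM, half-log steps, 0.5% DMSO). BCL2L11 mRNA was quantified by TaqMan qRT-PCR, normalized to ACTB/GAPDH/POLR2A, bidirectional fit versus DMSO.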

Read-out in assay [5]: Apoptosis regulator Bcl-2 (Homo sapiens) (UniProt P10415)
In words: LTEA_HepaRG_BCL2: Life Technologies and Expression Analysis (LTEA) Assay for Bcl-2 gene using HepaRG (AID 2283475). The gist of the method:
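qRT-PCR read-out (Fluidigm TaqMan) of BCL2 transcript, normalised to three housekeeping genes, after 48 h chemical exposure of HepaRG cells; 8-point half-log series, top 100 uM, 0.5% DMSO vehicle. Gain or loss of signal fitted relative to DMSO baseline.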

Read-out in assay [6]: Bcl-2 (BID) gene, BID (gene 637)
Kind of assay: LTEA_HepaRG_BID: Life Technologies and Expression Analysis (LTEA) Assay for Bcl-2 (BID) gene using HepaRG (AID 2283476). The gist of the method:
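HepaRG, 48 h exposure, 8-pt half-log series, top 100 uM, 0.5% DMSO vehicle, duplicates. Readout: BID mRNA by TaqMan qRT-PCR; housekeeping-normalized; bidirectional curve fit vs DMSO baseline.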

Read-out in assay [7]: Caspase-3 (Homo sapiens) (UniProt P42574)
Kind of assay: LTEA_HepaRG_CASP3: Life Technologies and Expression Analysis (LTEA) Assay for cysteine-aspartic acid protease (CASP3) using HepaRG (AID 2283477). The method, boiled down:
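Differentiated human HepaRG cells in serum-free induction medium were exposed 48 h to 8-point half-log concentrations from 100 uM (0.5% DMSO vehicle). CASP3 mRNA was measured by qRT-PCR, normalised to ACTB, GAPDH and POLR2A, with bidirectional fitting against DMSO.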

Read-out in assay [8]: Cytochrome P450 (CYP24A1), CYP24A1 (gene 1591)
Kind of assay: LTEA_HepaRG_CYP24A1: Life Technologies and Expression Analysis (LTEA) Assay for Cytochrome P450 (CYP24A1) using HepaRG (AID 2283478). The method, boiled down: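 Differentiated HepaRG cells, pre-cultured 48 h, were exposed in duplicate for 48 h in serum-free induction medium to 8 half-log concentrations (top 100 uM, 0.5% DMSO). CYP24A1 mRNA was quantified by TaqMan qRT-PCR, normalized to ACTB/GAPDH/POLR2A, fitted bidirectionally versus DMSO.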

Read-out in assay [9]: Cytochrome P450 (CYP1A2), CYP1A2 (gene 1544)
In words: LTEA_HepaRG_CYP1A2: Life Technologies and Expression Analysis (LTEA) Assay for Cytochrome P450 (CYP1A2) using HepaRG (AID 2283479). The gist of the method:
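Differentiated human HepaRG cells in serum-free induction medium were exposed in duplicate for 48 h to 8-point half-log concentrations up to 100 uM in 0.5% DMSO. CYP1A2 mRNA measured by qRT-PCR, normalized to ACTB, GAPDH, POLR2A; bidirectional fit vs DMSO.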

Read-out in assay [10]: cysteine-aspartic acid protease (CASP8), CASP8 (gene 841)
Kind of assay: LTEA_HepaRG_CASP8: Life Technologies and Expression Analysis (LTEA) Assay for cysteine-aspartic acid protease (CASP8) using HepaRG (AID 2283480). The method, boiled down:
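CASP8 transcript measured by TaqMan qRT-PCR with ACTB/GAPDH/POLR2A normalization, after 48 h chemical exposure of HepaRG cells in serum-free induction medium. Eight concentrations, top 100 uM, half-log steps, 0.5% DMSO vehicle; fits in both directions versus DMSO.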

Read-out in assay [11]: Cytochrome P450 (CYP2B6), CYP2B6 (gene 1555)
Kind of assay: LTEA_HepaRG_CYP2B6: Life Technologies and Expression Analysis (LTEA) Assay for Cytochrome P450 (CYP2B6) using HepaRG (AID 2283481). The gist of the method: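 Differentiated HepaRG cells, serum-free induction medium, exposed 48 h in duplicate to 8-point half-log concentrations from 100 uM in 0.5% DMSO. CYP2B6 mRNA by qRT-PCR, normalized to ACTB, GAPDH, POLR2A; bidirectional fit versus DMSO.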

Read-out in assay [12]: Cytochrome P450 2C19 (Homo sapiens) (UniProt P33261)
Kind of assay: LTEA_HepaRG_CYP2C19: Life Technologies and Expression Analysis (LTEA) Assay for CYP2C19 using HepaRG (AID 2283482). The gist of the method: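 Differentiated human HepaRG cells were exposed for 48 h in serum-free induction medium to 8 concentrations (top 100 uM, half-log steps, 0.5% DMSO). CYP2C19 mRNA was measured by qRT-PCR, normalized to ACTB/GAPDH/POLR2A, and fitted bidirectionally against DMSO.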

Read-out in assay [13]: CYP2C8 (gene 1558)
In words: LTEA_HepaRG_CYP2C8: Life Technologies and Expression Analysis (LTEA) Assay for CYP2C8 using HepaRG (AID 2283483). The gist of the method: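 CYP2C8 expression measured by TaqMan qRT-PCR and normalized to three housekeeping genes. HepaRG cultures were treated for 48 h with an eight-point half-log series topping at 100 uM, vehicle 0.5% DMSO, duplicates; fitted both directions against DMSO.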

Read-out in assay [14]: CYP2C9 (gene 1559)
Kind of assay: LTEA_HepaRG_CYP2C9: Life Technologies and Expression Analysis (LTEA) Assay for CYP2C9 using HepaRG (AID 2283484). The method, boiled down: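 CYP2C9 transcript level, quantified by TaqMan qRT-PCR against three housekeeping genes, was fitted bidirectionally relative to 0.5% DMSO. HepaRG cultures were treated 48 h, in duplicate, at eight half-log concentrations topping at 100 uM.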

Read-out in assay [15]: CYP2E1 (gene 1571)
In words: LTEA_HepaRG_CYP2E1: Life Technologies and Expression Analysis (LTEA) Assay for CYP2E1 using HepaRG (AID 2283485). The method, boiled down: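 CYP2E1 transcript was measured by TaqMan qRT-PCR in human HepaRG cultures after 48 h chemical exposure (top 100 uM, half-log steps, 0.5% DMSO vehicle). Housekeeping-gene normalization; gain or loss fitted relative to DMSO baseline.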

Read-out in assay [16]: Cytochrome P450 3A4 (Homo sapiens) (UniProt P08684)
In words: LTEA_HepaRG_CYP3A4: Life Technologies and Expression Analysis (LTEA) Assay for CYP3A4 using HepaRG (AID 2283487). The method, boiled down: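 CYP3A4 transcript measured by TaqMan qRT-PCR and normalized to three housekeeping genes after 48 h chemical exposure of human HepaRG cells. Top concentration 100 uM, half-log steps, 0.5% DMSO vehicle; gain or loss fitted against DMSO baseline.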

Read-out in assay [17]: Pro-epidermal growth factor (Homo sapiens) (UniProt P01133)
Kind of assay: LTEA_HepaRG_EGF: Life Technologies and Expression Analysis (LTEA) Assay for Epidermal growth factor (EGF) using HepaRG (AID 2283489). The gist of the method:
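Differentiated human HepaRG cells, plated 48 h then switched to serum-free induction medium, were exposed for 48 h to test chemicals (8-point half-log series, top 100 uM, 0.5% DMSO). EGF mRNA was quantified by qRT-PCR, normalized to ACTB, GAPDH, POLR2A.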

Read-out in assay [18]: DNA damage-inducible transcript 3 (DDIT3), DDIT3 (gene 1649)
In words: LTEA_HepaRG_DDIT3: Life Technologies and Expression Analysis (LTEA) Assay for DNA damage-inducible transcript 3 (DDIT3) using HepaRG (AID 2283488). The method, boiled down:
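qRT-PCR readout (Fluidigm TaqMan), housekeeping-normalized to ACTB, GAPDH, POLR2A. HepaRG cells, 48 h exposure, 8-point half-log series from 100 uM in 0.5% DMSO, duplicates. Gain or loss of signal fitted against DMSO baseline.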

Chain of Apoptosis regulator Bcl-2 (Homo sapiens) (P10415 whole entry, looked up): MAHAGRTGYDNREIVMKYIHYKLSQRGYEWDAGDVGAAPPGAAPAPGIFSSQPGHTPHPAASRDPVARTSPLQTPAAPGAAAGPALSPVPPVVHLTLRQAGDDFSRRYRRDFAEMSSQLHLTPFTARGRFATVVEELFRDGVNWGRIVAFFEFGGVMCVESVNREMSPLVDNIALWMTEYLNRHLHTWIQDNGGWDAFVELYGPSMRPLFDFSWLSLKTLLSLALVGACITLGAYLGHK
Chain of Cytochrome P450 2C19 (Homo sapiens) (P33261 whole entry, looked up): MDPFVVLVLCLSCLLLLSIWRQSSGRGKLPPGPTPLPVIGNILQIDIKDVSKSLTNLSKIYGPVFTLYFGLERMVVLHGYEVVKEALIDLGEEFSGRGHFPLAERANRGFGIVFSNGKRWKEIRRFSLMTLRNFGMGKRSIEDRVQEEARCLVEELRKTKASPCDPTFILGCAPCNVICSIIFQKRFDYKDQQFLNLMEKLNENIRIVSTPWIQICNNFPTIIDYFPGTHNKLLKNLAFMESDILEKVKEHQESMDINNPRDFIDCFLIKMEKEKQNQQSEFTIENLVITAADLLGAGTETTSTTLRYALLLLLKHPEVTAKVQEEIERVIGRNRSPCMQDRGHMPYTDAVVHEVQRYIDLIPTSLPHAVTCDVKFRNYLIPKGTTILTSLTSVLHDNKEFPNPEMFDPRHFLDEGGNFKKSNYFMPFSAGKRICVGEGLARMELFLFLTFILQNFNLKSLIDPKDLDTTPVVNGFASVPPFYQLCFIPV
Chain of Caspase-3 (Homo sapiens) (P42574 whole entry, looked up): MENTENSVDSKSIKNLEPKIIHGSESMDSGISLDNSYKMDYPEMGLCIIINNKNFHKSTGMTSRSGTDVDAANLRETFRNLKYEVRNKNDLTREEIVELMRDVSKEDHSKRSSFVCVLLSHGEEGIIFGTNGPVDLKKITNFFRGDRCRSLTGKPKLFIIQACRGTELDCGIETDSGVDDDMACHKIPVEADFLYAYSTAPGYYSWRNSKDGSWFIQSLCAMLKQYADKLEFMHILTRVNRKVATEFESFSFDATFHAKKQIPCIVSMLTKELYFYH
Chain of Cytochrome P450 3A4 (Homo sapiens) (P08684 whole entry, looked up): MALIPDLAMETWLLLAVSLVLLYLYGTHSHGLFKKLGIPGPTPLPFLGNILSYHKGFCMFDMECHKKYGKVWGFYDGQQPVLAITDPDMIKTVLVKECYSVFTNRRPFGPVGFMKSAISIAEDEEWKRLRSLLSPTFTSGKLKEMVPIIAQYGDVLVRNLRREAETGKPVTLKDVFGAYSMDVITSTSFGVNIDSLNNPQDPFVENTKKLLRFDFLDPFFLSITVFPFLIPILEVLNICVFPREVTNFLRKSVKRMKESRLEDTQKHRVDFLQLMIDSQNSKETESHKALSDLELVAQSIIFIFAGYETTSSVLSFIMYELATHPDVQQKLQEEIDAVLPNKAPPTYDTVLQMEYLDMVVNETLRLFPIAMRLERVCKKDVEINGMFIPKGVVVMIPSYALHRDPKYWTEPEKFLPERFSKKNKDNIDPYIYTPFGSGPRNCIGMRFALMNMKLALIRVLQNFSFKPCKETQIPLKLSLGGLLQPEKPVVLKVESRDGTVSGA

With `C/C=C/c1ccc(OC)cc1`, the result in [1], in assay [2], in assay [3], in [4], in assay [5] and in assay [6] was inactive. For the same compound, the result in assay [7], in assay [8], in assay [9], in assay [10], in [11] and in [12] was inactive. For the same compound, the outcome in assay [13], in assay [14], in assay [15], in [16] and in assay [17] was inactive.
Take `CC1(C)C(=O)NC(=O)N1CO`: the compound was classed as inactive in [1], in assay [2], in [3], in assay [4], in [5] and in [6]. For the same compound, the outcome in assay [7], in assay [8], in assay [9], in assay [10], in assay [11] and in [12] was inactive. For the same compound, the compound was classed as inactive in assay [13], in [14], in assay [15] and in assay [17].
With `COc1ccc(OC(F)(F)F)cc1CN[C@H]1CCCN[C@H]1c1ccccc1`, the outcome in [1], in assay [5], in assay [6], in [8], in assay [10] and in assay [13] was inactive. In addition, the concentration at half-maximal activity (AC50) in assay [2] is 79.3 µM (active); in [3] it was 9.61 µM (active); in [4], 84.5 µM (active); in assay [7], 81.8 µM (active); in assay [9], 15.8 µM (active); in [11], 86.1 µM (active). Moreover, the concentration at half-maximal activity (AC50) was 2.8 µM (active) in assay [12]; 83.7 µM (active) in assay [14]; 16.8 µM (active) in assay [15]; 91.9 µM (active) in assay [16]; 50 µM (active) in [17].
Turning to `O=C(NS(=O)(=O)/C=C/c1cccs1)c1ccc(F)cc1Br`, the outcome in assay [1], in assay [2], in assay [4], in [5], in assay [6] and in assay [7] was inactive. The call in assay [8], in assay [9], in assay [10], in assay [11], in assay [13] and in assay [14] was inactive. For the same compound, the result in assay [18] and in [17] was inactive. In addition, the half-maximal activity concentration (AC50) in assay [3] was 50 µM (active); in assay [12] it was 13 µM (active); in [15], 25.3 µM (active); in assay [16] it was 5.73 µM (active).

The term AC50 denotes the midpoint of the concentration-response curve, whichever way the signal moves.
